Assay outcomes deposited in PubChem BioAssay by National Center for Advancing Translational Sciences (NCATS).
A selection: hits, their analogues and other compounds. The true share with any hit is near 12%.
Sfp inh = inhibitors of Bacillus subtilis Sfp phosphopantetheinyl transferase; Q9F4F7; Biochemical Sfp PPTase activity, qHTS; Potency, µM, inactives show largest response in the series, negative = inhibition, hits mostly inhibitors; 3.5% of 310,000 active; AID 1490;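 also: the enzyme is Sfp with the accession as filed and its product quenches rhodamine fluorescence; 0% = enzyme reaction without inhibitor and -100% = no enzyme wells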
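Step 1, compound plus 15 nM Sfp-PPTase, 15 min, room temperature. Step 2, add rhodamine-CoA (5 uM) and BHQ-2-YbbR (12.5 uM). Step 3, read 525/598 nm fluorescence at 0 and 30 min.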
L3MBTL1 inh = blocks human L3MBTL1; Q9Y468; AlphaScreen L3MBTL1–H3K9me1 peptide binding; Potency, µM (top dose mostly 57.1 µM), for the others: at the top dose activity, negative = inhibition, hits mostly inhibitors; 0.66% of 230,000 active; also: % is scaled to controls: 0 for no effect and ±100 for the full control effect; nearly all actives have a fitted effect of over 60% in size
Target sequence (Q9Y468 whole entry, looked up): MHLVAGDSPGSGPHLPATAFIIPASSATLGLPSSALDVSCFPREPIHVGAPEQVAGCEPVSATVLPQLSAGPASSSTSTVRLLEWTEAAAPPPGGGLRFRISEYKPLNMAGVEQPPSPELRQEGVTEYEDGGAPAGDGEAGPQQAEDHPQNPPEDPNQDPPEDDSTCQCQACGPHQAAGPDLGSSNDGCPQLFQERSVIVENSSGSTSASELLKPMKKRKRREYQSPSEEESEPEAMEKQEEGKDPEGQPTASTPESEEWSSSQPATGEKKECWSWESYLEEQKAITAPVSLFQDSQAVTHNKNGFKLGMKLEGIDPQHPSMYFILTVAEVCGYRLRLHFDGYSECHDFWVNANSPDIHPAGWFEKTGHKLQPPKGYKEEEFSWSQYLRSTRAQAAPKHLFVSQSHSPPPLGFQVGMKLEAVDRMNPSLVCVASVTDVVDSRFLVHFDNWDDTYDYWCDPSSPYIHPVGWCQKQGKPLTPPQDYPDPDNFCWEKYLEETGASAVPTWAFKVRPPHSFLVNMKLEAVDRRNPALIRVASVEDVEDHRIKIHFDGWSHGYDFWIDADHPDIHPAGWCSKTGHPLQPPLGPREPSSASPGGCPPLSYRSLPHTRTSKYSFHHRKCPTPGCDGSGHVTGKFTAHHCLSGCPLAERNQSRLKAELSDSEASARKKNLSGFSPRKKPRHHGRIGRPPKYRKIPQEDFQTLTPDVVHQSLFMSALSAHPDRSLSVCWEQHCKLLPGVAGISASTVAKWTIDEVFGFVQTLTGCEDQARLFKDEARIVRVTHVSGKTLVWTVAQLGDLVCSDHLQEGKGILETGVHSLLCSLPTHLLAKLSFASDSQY
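Displacement of a biotinylated histone H3(1-15) peptide monomethylated at Lys9 (75 nM) from L3MBTL1 (50 nM) was measured by AlphaScreen after a 30 min room-temperature compound incubation; cefsulodin titration served as intraplate control.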
BAZ2B inh = inhibitors of human BAZ2B bromodomain; Q9UIF8; AlphaScreen BAZ2B-H3K14Ac peptide displacement; Potency, µM (highest dose often 114 µM), for inactives: at the highest dose activity change, negative = inhibition, hits mostly inhibitors; 4.4% of 360,000 active; AID 504333; also: % is scaled to controls: 0 for no effect and ±100 for the full control effect; nearly all actives have a fitted effect of over 60% in size
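BAZ2B (50 nM) with biotin-H3(5-23)K14Ac peptide (50 nM) in PBS pH 7.4, 0.01% Tween-20, preformed 30 min, then compound 30 min at room temperature; top concentration 110uM. AlphaScreen streptavidin donor/nickel chelate acceptor beads (10 ug/mL final), 20 min dark, signal read.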
G9a inh = inhibitors of human histone lysine methyltransferase G9a | G9a H3K9 monomethylation, AlphaScreen, 2 h | Q96KQ7 | 8.8% of 350,000 active | Potency, µM (titrated, usually from 102 µM), for inactives: at the highest dose activity, negative = inhibition, hits mostly inhibitors; also: % is scaled to controls: 0 for no effect and ±100 for the full control effect; nearly all actives have a fitted effect of over 75% in size
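Readings reflect AlphaScreen signal from monomethyl-H3K9 antibody detection. HMT at 20 nM; substrate b-H3K9 500 nM; cofactor SAM 20 uM; 2 h RT reaction; compounds tested as titrations in qHTS with 15 min preincubation.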
JMJD2A Tudor inh = JMJD2A Tudor domain (human) inhibition | O75164 | 4.4% of 390,000 active | AlphaScreen JMJD2A-Tudor / H3K4me3 peptide binding | Potency, µM (top dose mostly 114 µM), without a hit: top-dose activity change, negative = inhibition, usual class: inhibitors; also: % is scaled to controls: 0 for no effect and ±100 for the full control effect; nearly all actives have a fitted effect of over 50% in size
HP1b binding inh = HP1-beta chromodomain-methylated histone interaction inhibition; AlphaScreen HP1-beta / biotin-H3K9me3 peptide binding; Potency, µM (top dose mostly 114 µM), for inactives: at the top dose activity change, negative = inhibition, actives largely listed as inhibitors; 0.56% of 390,000 active; AID 540317; also: nearly all actives have a fitted effect of over 70% in size
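Compound inhibition of the preformed complex between 50 nM HP1-beta and 50 nM biotinylated H3K9me3 peptide was read by AlphaScreen. Buffer was PBS pH 7.4 with 0.01% Tween-20. Incubations ran 30 min at room temperature, with 10 ug/mL donor/acceptor beads.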
The depositor's hits bear a star; ! = a repeat was not active; [ ] = dose if it differs, or a comment. Calls follow the shape of the dose curve; as a rule, active = well fitted curve in the direction sought with a large enough effect; inconclusive = small, poorly fitted or top-dose-only effect, or another doubt; inactive = no such curve, though single readings can be large; an effect the other way counts as inactive or inconclusive. Potency is read from the fitted curve at half-maximal effect.

COc1cc(Br)c(-c2sc(Nc3ccccc3)n[n+]2-c2ccc(F)cc2)cc1OC was read as Sfp inh -21%, L3MBTL1 inh -8%, BAZ2B inh inconclusive, G9a inh inconclusive, JMJD2A Tudor inh 79µM* and HP1b binding inh -5%.
`Cc1ccccc1OCc1ccc(-c2nc(C#N)c(N3CCC(C(N)=O)CC3)o2)o1` gave BAZ2B inh inconclusive, G9a inh 10µM*, JMJD2A Tudor inh inconclusive and HP1b binding inh -5%.
`O=C(COc1cccc(Br)c1)N/N=C1\CCCc2ccccc21` gave Sfp inh -12%, L3MBTL1 inh -4%, G9a inh -2%, JMJD2A Tudor inh -10% and HP1b binding inh -11%.
CCCCCCCc1n[nH]c(=S)n1Cc1ccccc1 was read as Sfp inh -9%, L3MBTL1 inh -5%, BAZ2B inh -3%, JMJD2A Tudor inh inconclusive and HP1b binding inh 28%.
Screening CN1CCN(C(=O)C23CC4CC(C)(CC(C)(C4)C2)C3)CC1 returned Sfp inh 14%, L3MBTL1 inh -7%, BAZ2B inh -11%, G9a inh 56µM*, JMJD2A Tudor inh -3% and HP1b binding inh 48%.
Screening Cc1ccc2[nH]c(CSc3nnc(C)s3)cc(=O)c2c1 returned BAZ2B inh 6%, G9a inh inconclusive, JMJD2A Tudor inh -13% and HP1b binding inh 16%[57 µM].
Screening COc1ccc(-c2nn3c(=O)cc(CN4CCN(S(=O)(=O)c5ccc(C)cc5)CC4)nc3s2)cc1 returned BAZ2B inh 2%, G9a inh -3%[59 µM], JMJD2A Tudor inh 0% and HP1b binding inh 24%[57 µM].
Cn1c(=O)c2c(nc(NCCCO)n2Cc2cccc(C(F)(F)F)c2)n(C)c1=O was read as Sfp inh 5%, L3MBTL1 inh 4%, BAZ2B inh 10%, G9a inh 34%[12.7 µM], JMJD2A Tudor inh -29% and HP1b binding inh 18%.
COc1cc(C(=O)O)nc2ccccc12 was read as Sfp inh 63µM*, L3MBTL1 inh -10%, BAZ2B inh 40µM*, G9a inh 12%[2.33 µM], JMJD2A Tudor inh 13µM* and HP1b binding inh -10%.
Screening CCc1ccc(CSc2nc(-c3ccc(OC)cc3)nc3c2Cc2c(CO)cnc(C)c2O3)cc1 returned BAZ2B inh inconclusive, G9a inh -29%[59 µM], JMJD2A Tudor inh -8% and HP1b binding inh 15%.
O=c1c2c(nc3cc(-c4ccccc4Cl)[nH]n13)CCS2 was read as Sfp inh 22µM*, L3MBTL1 inh inconclusive, BAZ2B inh -6%, JMJD2A Tudor inh -17% and HP1b binding inh 26%.
C=CCn1c(=O)c2ccccc2n2c(=S)[nH]nc12 was read as Sfp inh -27%, BAZ2B inh -10%, G9a inh 7.9µM*, JMJD2A Tudor inh 7.9µM* and HP1b binding inh -19%.
CCOC(=O)c1ccccc1NC(=O)N1CCN(Cc2cc(=O)n3nc(-c4ccccc4)sc3n2)CC1 was read as BAZ2B inh 6%, G9a inh 6%[59 µM], JMJD2A Tudor inh 3% and HP1b binding inh 34%[57 µM].
`COc1ccc(-c2cc(C(=O)N3CCCC3)c3ccccc3n2)cc1` gave Sfp inh -2%, BAZ2B inh 2%, G9a inh 25%[59 µM], JMJD2A Tudor inh -23% and HP1b binding inh 7%.
For Cc1cccc(NCC(=O)NNC(=S)Nc2ccccc2)c1 the results were Sfp inh 26%, L3MBTL1 inh -15%, BAZ2B inh -3%, G9a inh 32µM*, JMJD2A Tudor inh inconclusive and HP1b binding inh -15%.
`CC1CCCC(C)N1CC(O)COCc1ccccc1F` (stereo not drawn) gave Sfp inh -3%, BAZ2B inh inconclusive, G9a inh -8%[2.33 µM], JMJD2A Tudor inh 50µM* and HP1b binding inh inconclusive.
Screening Cc1nc2nc(SCC(=O)N3CCOCC3)nn2c(C)c1Cc1c(F)cccc1Cl returned Sfp inh inconclusive, L3MBTL1 inh -3%, BAZ2B inh 1%, G9a inh 22µM*, JMJD2A Tudor inh -15% and HP1b binding inh 27%.
For COc1ccc(N(C)S(=O)(=O)c2ccc(C)cc2)c([N+](=O)[O-])c1 the results were Sfp inh -4%, L3MBTL1 inh -3%, BAZ2B inh -29%, G9a inh inconclusive, JMJD2A Tudor inh -27% and HP1b binding inh 7%.
For O=C(NCCCO)Nc1ccc2nc(-c3ccco3)c(-c3ccco3)nc2c1 the results were Sfp inh 14µM*, BAZ2B inh 3.5µM* and G9a inh 1.8µM*.
Screening O=C(COC(=O)c1ccc(S(=O)(=O)NCc2ccco2)cc1)Nc1ccccc1 returned L3MBTL1 inh -7%, BAZ2B inh 10%, G9a inh inconclusive, JMJD2A Tudor inh -6% and HP1b binding inh 15%.
`COc1ccc(OC)c(NC(=O)c2ccc(-c3nc(COc4ccccc4)c(C)o3)cc2)c1` gave BAZ2B inh inconclusive, G9a inh inconclusive, JMJD2A Tudor inh -26% and HP1b binding inh -2%.
Screening CCOC(=O)c1c(/N=C/c2cccc([N+](=O)[O-])c2O)sc2c1CCC2 returned Sfp inh 18µM*, L3MBTL1 inh -2%, BAZ2B inh inconclusive, JMJD2A Tudor inh inconclusive and HP1b binding inh inconclusive.
`CN(C)CC(C)(C)CNC(=S)NCc1ccc2c(c1)OCO2` gave Sfp inh inconclusive, L3MBTL1 inh 3%, BAZ2B inh 45µM*, G9a inh 8.9µM*, JMJD2A Tudor inh inconclusive and HP1b binding inh inconclusive.
C/C(=N\NC(=O)C1CC1)c1ccc(Cl)c(Cl)c1 was read as Sfp inh 26%, BAZ2B inh 5%, G9a inh 6%, JMJD2A Tudor inh -8% and HP1b binding inh 25%.
`O=C(O)c1cc(-c2ccc(N3CCOCC3)cc2)nn1-c1ccc(F)cc1F` gave Sfp inh 13%, L3MBTL1 inh 5%, BAZ2B inh 4%, G9a inh 45µM*, JMJD2A Tudor inh -14% and HP1b binding inh 17%.
For CC1(C)CNc2cc(N)ccc2S1 the results were Sfp inh -9%, L3MBTL1 inh inconclusive, BAZ2B inh 45µM*, G9a inh 3.5µM*, JMJD2A Tudor inh 45µM* and HP1b binding inh inconclusive.
`CC(C)(C)NC(=O)Nc1ccc(Cn2cc(C(F)(F)F)ccc2=O)cc1` gave Sfp inh 17%, L3MBTL1 inh 31%, BAZ2B inh 2%, G9a inh 8%, JMJD2A Tudor inh 32µM* and HP1b binding inh -5%.
For O=C(c1cc(-c2ccccc2Cl)nc2ccccc12)N1CCC1 the results were L3MBTL1 inh 3%, BAZ2B inh -2%, G9a inh -38%, JMJD2A Tudor inh -9% and HP1b binding inh 14%.
For COc1ccc(O[C@H]2C=C[C@@H](c3ccccc3)O[C@@H]2COC(=O)CCC(C)=NO[C@@H]2O[C@H](COC(C)=O)[C@@H](OC(C)=O)[C@H](OC(C)=O)[C@H]2OC(C)=O)cc1 the results were Sfp inh -2%, L3MBTL1 inh -11%, BAZ2B inh -13% and G9a inh 50µM*.
